Like-named read-outs stand apart in the source and are kept apart here. The whole screen tested about 13,000 compounds, of which about 3,200 (25%) showed an effect of 50% or more. The list shows a part of the results.
Test system: P. falciparum stage V gametocytes
Set-up: BacTiter-Glo ATP luminescence viability of purified stage V gametocytes in 384-well plates, per cent inhibition versus DMSO
Details: 48 h, 5 µM, inhibitor

Structure (SMILES)	% Inhibition [%]	% Inhibition (% Inhibition) [%]
CCOc1ccc(C(=O)N2CCOC(CCN3CCC4(CCc5ccccc54)CC3)(c3ccc(Cl)c(Cl)c3)C2)cc1 (centres unmarked) [TCMDC-135339]	-28.45	–
COc1ccc(Cn2c(Nc3cccc(C(F)(F)F)c3)nc3cc(C(=O)NCCN4CCCC4)ccc32)cc1Cl [TCMDC-138532]	-18.24	–
CCCCCCCc1cc(=O)c2ccccc2[nH]1 [TCMDC-132026]	46.19	–
O=C(NCc1ccc(F)cc1)c1ccc(N2CCN(c3ccncc3)CC2)cn1 [TCMDC-135157]	0.3973	–
Cc1cc(F)ccc1C1CCN(CCCCNC(=O)c2ccc(NC(=O)c3ccc(Cl)cc3)cc2)CC1 [TCMDC-138363]	13.4	–
COc1cc2c(C3CCN(CC4CCC(NC(=O)/C=C/c5ccc(Cl)c(Cl)c5)CC4)CC3)c[nH]c2cn1 (stereo not drawn) [TCMDC-140245]	13.08	–
Cc1cc(=O)c2cc(Oc3cccc(OC(F)(F)F)c3)ccc2[nH]1 [TCMDC-132124]	-25.2	–
O=c1ccc2ccc(F)c3c2n1CC3CN1CCC(NCc2cccc(-c3cccs3)c2)CC1 (stereo not drawn) [TCMDC-134415]	19.28	–
Cc1[nH]c(C)c(-c2ccc(Oc3ccc(F)cc3)cc2)c(=O)c1Cl [TCMDC-134728]	77.31	–
CCCNCc1ccc(-c2ccc(CN(Cc3ccc4c(c3)OCO4)C(=O)Cc3cccnc3)cc2)nc1 [TCMDC-141529]	106.5	–
Cc1ccc(CON2C(N)=NC(N)=NC2(C)C)cc1C [TCMDC-131660]	9.174	–
CN(C)CCNC(=O)[C@H](CC1CCCCC1)NC(=O)c1ccc(O)c(-c2ccc(Cl)c(Cl)c2)c1 [TCMDC-140865]	44.5	–
Cc1cc(O)c(CN(C)Cc2ccc3c(c2)OCCO3)cc1C(C)C [TCMDC-124884]	16.52	–
CC(=O)Nc1ccc(CN(Cc2ccc(OC(C)(C)C)cc2)Cc2ccc3c(c2)OCCO3)cc1 [TCMDC-136616]	-22.37	–
CC(C)NC(=O)c1cccc(-c2ccc(OCCN3CCCC3c3cc4ccccc4[nH]3)cc2)c1 (centres unmarked) [TCMDC-134385]	-6.463	–
O=C(Nc1cccc(-c2ccc(-c3nc4ccc(F)cc4[nH]3)cc2)c1)c1ccoc1 [TCMDC-136843]	-15.37	–
CCN(CC)CCN(Cc1ccc(-c2ccc(C(F)(F)F)cc2)cc1)C(=O)c1c[nH]c2ccc(Br)cc12 [TCMDC-141557]	106.7	–
Cc1cccc2[nH]c(-c3cccc(-c4ccc(NC(=O)Nc5ccc(F)c(F)c5F)cc4)c3)nc12 [TCMDC-133225]	-8.037	–
O=C(Nc1nc(-c2ccccn2)cs1)c1ccccc1COc1ccccc1 [TCMDC-125336]	64.14	–
COc1ccc2c(c1C1CCN(CCCCNC(=O)c3ccc(-c4ccc(Cl)cn4)cc3)CC1)CCCC2 [TCMDC-138576]	-10.77	–
COc1ccccc1/C=C/C(=O)NCCC1CCN(CCCCCNC(=O)/C=C/c2ccc(Cl)c(Cl)c2)CC1 [TCMDC-139999]	48.92	–
Cc1ccc(NC(=O)c2ccc(N3CCN(c4ccncc4)CC3)cn2)cc1F [TCMDC-135156]	103.4	–
CN(CCCCNC(=O)/C=C/c1ccccc1)C1CC2(CCN(C(=O)OC(C)(C)C)CC2)c2ccccc21 (stereo not drawn) [TCMDC-132882]	-12.8	–

Structure (SMILES)	% Inhibition [%]	% Inhibition (% Inhibition) [%]
COc1cc2ncnc(Nc3ccc(OCc4ccccc4)c(OCc4ccccc4)c3)c2cc1OC [TCMDC-131922]	-20.12	–
COc1ccc(O)c(C(=O)c2cc(C(=O)NC3CCCCC3)c(=O)n(C3CCCCC3)c2)c1 [TCMDC-124510]	4.971	–
CCCc1ccc(-c2csc(NC(=O)c3ccc([N+](=O)[O-])o3)n2)cc1 [TCMDC-125314]	1.071	–
Cn1ccc(-c2cccc(Nc3ccnc4cc(-c5nccs5)ccc34)c2)n1 [TCMDC-138336]	105.5	–
Cc1[nH]c(C)c(-c2ccc(Oc3ccc(OC(F)(F)F)cc3)cc2)c(=O)c1Br [TCMDC-138826]	–	69.76
COc1ccc(C2C(C(=O)OC3CCCCC3)=C(C)NC3=C2C(=O)CCC3)cc1Br (stereo not drawn) [TCMDC-125070]	-15.5	–
Cc1cc2nc(-c3ccc(/C=C/C(=O)NCCCc4ccccc4)cc3)[nH]c2cc1C [TCMDC-140436]	-5.063	–
O=C(/C=C/c1ccc(Cl)c(Cl)c1)NCCCCCN1CCCC(C(=O)Nc2ccc(Cl)cc2)C1 (stereo not drawn) [TCMDC-136118]	-2.254	–
CN(Cc1cnc2nc(N)nc(N)c2n1)c1ccc(C(=O)NC(CCC(=O)O)C(=O)O)cc1 (centres unmarked) [TCMDC-125488]	–	31.4
COc1ccc(NC(=O)NC2CCN(CCCCCNC(=O)/C=C/c3ccc(Cl)c(Cl)c3)CC2)cc1 [TCMDC-135709]	-22.99	–
CN(C)c1ccc2c(c1)Sc1cc(N(C)C)ccc1N2C(=O)c1cccc(C(=O)O)c1 [TCMDC-124169]	30.57	–
CCCNCc1ccc(-c2ccc(CN(CCOC)C(=O)c3cnc(C)cn3)cc2)nc1 [TCMDC-141534]	98.71	–
Oc1ccc(CCNc2nc(NCCCOc3ccccc3-c3ccc(C(F)(F)F)cc3)nc(N3CCNCC3)n2)cc1 [TCMDC-134139]	56.06	–
Cl.c1ccc(CN2CCN(CCNc3c4ccccc4nc4ccccc34)CC2)cc1 [TCMDC-137571]	58.89	–
COc1ccc(CNC2CCN(C)CC2)cc1-c1ccc(S(=O)(=O)NC2CCC2)c(C)c1 [TCMDC-132270]	86.28	–
COCCN(C)c1ccc(C(=O)Nc2ccccc2)cc1NS(=O)(=O)Cc1ccccc1 [TCMDC-134575]	41.39	–
Cc1[nH]c(C)c(-c2ccc(Oc3ccc(OC(F)(F)F)cc3)cc2)c(=O)c1Br [TCMDC-137325]	–	14.7
CN(C)c1ccc(CN2CCC(NC(=O)c3ccc(-c4cccc(Cl)c4)s3)CC2)cc1 [TCMDC-134329]	-64.24	–
COc1ccc(-c2csc(N(CCCN(C)C)C(=O)c3cc4c(C)nn(-c5ccccc5)c4s3)n2)cc1 [TCMDC-124034]	46.49	–
Cc1cc(Nc2ccc(Oc3ccc(Cl)cc3)cc2)nc(N)n1 [TCMDC-138073]	-5.729	–
COc1ccccc1CCNc1nc(C)cc(N[C@@H](Cc2ccccc2)C(=O)NCCOc2ccccc2)n1 [TCMDC-134862]	100.5	–
O=C(NC1CCCCN(Cc2ccccc2O)C1)c1cc(F)cc(F)c1 (centres unmarked) [TCMDC-141742]	24.3	–
CCN1CCC(N2CCC(C(=O)Nc3cccc(-c4cccc(Cl)c4)c3)CC2)CC1 [TCMDC-124650]	24.3	–

Structure (SMILES)	% Inhibition [%]	% Inhibition (% Inhibition) [%]
CCS(=O)(=O)c1ccc(OC)c(Nc2nccc(-c3c(-c4cccc(NC(=O)c5c(F)cccc5F)c4)nn4ncccc34)n2)c1 [TCMDC-135682]	81.78	–
O=C(Nc1ccc(C(F)(F)F)cc1)c1ccc(S(=O)(=O)NC2CCCN(CC3CCCCC3)C2)cc1 (stereo not drawn) [TCMDC-133678]	5.433	–
CCOc1ccccc1CON1C(N)=NC(N)=NC1(C)C [TCMDC-131583]	17.24	–
COc1cccc(C(NC(=O)c2ccccc2)c2ccc3cccnc3c2O)c1 (centres unmarked) [TCMDC-125755]	75.54	–
COc1cc(NC(=O)c2cc3c(C)nn(-c4cccc(C(F)(F)F)c4)c3s2)cc(OC)c1OC [TCMDC-123615]	-65.38	–
CN1CCC(NCc2ccc(-c3cccc(S(=O)(=O)NCC4CCCO4)c3)cc2)CC1 (stereo not drawn) [TCMDC-132242]	58.26	–
CN(C)C(=O)CC(=O)NCc1c(Cl)cccc1Cl [TCMDC-131769]	-6.865	–
COc1cc2nc(N3CCC(CNC(=O)c4ccc(-c5ccc(C(=O)N(C)C)cc5OCCO)cc4)CC3)nc(N)c2cc1OC [TCMDC-138766]	-18.75	–
CCn1c(CN2CCN(Cc3ccccc3)CC2)nc2cc(NC(=O)c3cccs3)ccc21 [TCMDC-125164]	1.939	–
O=C(NC1CCN(c2ccnc3ccccc23)C1)c1ccc(OC(F)(F)F)cc1 (centres unmarked) [TCMDC-133582]	-7.681	–
COc1cc(F)c2ncc(Cl)c(C(O)CN3CCC(NC(=O)c4ccc5c(n4)NC(=O)CO5)CC3)c2c1 (stereo not drawn) [TCMDC-135912]	-16.65	–
COc1cc(C(C)C)nc2ccc(NC(=O)c3ccc(C(=O)Nc4ccc5nc(C(C)C)cc(OC)c5c4)cc3)cc12 [TCMDC-140150]	33.52	–
CCCCc1ccccc1NS(=O)(=O)c1ccc(OC)c(N2CCNCC2)c1 [TCMDC-139238]	19.7	–
O=C(/C=C/c1ccc(Cl)c(Cl)c1)N1CCC(CN2CCC(c3cn(CC(=O)N4CCCCC4)c4ccccc34)CC2)CC1 [TCMDC-134193]	103	–
CCc1cn2c3c(cc(C(=O)N[C@@H](Cc4ccccc4)[C@H](O)CNCc4ccc(C)cc4)cc13)N(C)S(=O)(=O)CC2 [TCMDC-135924]	11.35	–
Cc1cc(N2CCCC2)nc(Nc2ccc(NC(=O)c3ccc(Br)o3)cc2)n1 [TCMDC-124708]	-0.4475	–
CCCCc1ccc(-c2ccc(-c3c(C)[nH]c(C)c(Br)c3=O)cn2)cc1 [TCMDC-135687]	10.67	–
CC(C)(C)OC(=O)Cn1cnc2cc(NC(=O)c3cc([N+](=O)[O-])cc([N+](=O)[O-])c3)ccc21 [TCMDC-131910]	-17.84	–
COc1ccc(CCN2CCC(NCc3cccc(N(C)C)c3)CC2)cc1 [TCMDC-124991]	-14.2	–
NC1CCN(CCc2ccc(NS(=O)(=O)c3ccc(-c4ccccc4)cc3)cc2)CC1 [TCMDC-134085]	111.6	–
CCNc1cc(C(=O)N[C@@H](Cc2ccc(F)c(F)c2)[C@H](O)CNC2CCCCC2)cc(N2CCCCS2(=O)=O)c1 [TCMDC-135060]	26.39	–
CC(C)C[C@H](Nc1ccnc(NCC2CCCCC2)n1)C(=O)NCCc1ccccc1 [TCMDC-134713]	-30.95	–

— paper PMC4552634, “A New Set of Chemical Starting Points with Plasmodium falciparum Transmission-Blocking Potential for Antimalarial Drug Discovery” (PLoS ONE, 2015)
